Source: PubChem BioAssay
HEK293 tox = cytotoxic compounds in HEK 293 cells; Potency, µM (doses to about 115 µM), inactives show top-dose activity change, negative = cytotoxicity, most hits filed as inhibitors; HEK 293 viability, ATP luminescence (CellTiter-Glo), 48-72 h; 6.6% of 94,000 active; AID 1345083; note: % is set by controls: 0 for no effect and ±100 for the full control effect; nearly all actives have a fitted effect of over 60% in size
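Cells seeded first (HEK 293, 250 cells/well), then compound added by pintool. Incubation ran 48 or 72 hr at 37 degree Celsius. CellTiter-Glo was added and luminescence imaged after 10 min at room temperature.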
Luciferase inh = inhibitors of firefly (Photinus pyralis) luciferase; P08659; purified P. pyralis luciferase, luminescence, biochemical; Potency, µM (doses to about 115 µM), usual class: inhibitors; 2.5% of 76,000 active; AID 1347043; note: % is set by controls: 0 for no effect and ±100 for the full control effect; nearly all actives have a fitted effect of over 65% in size
Target sequence (P08659 whole entry, looked up): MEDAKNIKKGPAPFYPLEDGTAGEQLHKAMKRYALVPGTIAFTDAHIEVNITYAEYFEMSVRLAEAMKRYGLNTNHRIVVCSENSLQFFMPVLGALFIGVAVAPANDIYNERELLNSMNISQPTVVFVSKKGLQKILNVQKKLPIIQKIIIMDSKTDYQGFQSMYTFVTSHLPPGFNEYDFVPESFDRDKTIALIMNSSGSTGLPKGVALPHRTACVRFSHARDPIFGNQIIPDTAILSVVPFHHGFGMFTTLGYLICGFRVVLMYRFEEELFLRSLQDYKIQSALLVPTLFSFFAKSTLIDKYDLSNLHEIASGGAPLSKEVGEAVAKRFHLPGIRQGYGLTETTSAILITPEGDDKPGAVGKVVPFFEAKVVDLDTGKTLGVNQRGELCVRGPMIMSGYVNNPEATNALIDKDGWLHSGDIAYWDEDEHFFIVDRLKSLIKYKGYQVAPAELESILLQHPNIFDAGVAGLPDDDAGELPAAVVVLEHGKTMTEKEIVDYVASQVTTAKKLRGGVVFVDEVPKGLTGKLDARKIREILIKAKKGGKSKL
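Biochemical qHTS: compound (6-point titration) added to 10uM D-luciferin plus 10uM ATP in Tris acetate pH 7.5 buffer with Mg, Tween-20 and BSA, then purified enzyme at 10nM; light output imaged.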
NPR1 antag = blocks ANP-stimulated signaling of human Npr1 receptor | HEK293 hNpr1 GloSensor cGMP, ANP-stimulated luminescence | P16066 | 1.6% of 76,000 active | Potency, µM (highest dose often 46.3 µM), for the others: top-dose activity change, negative = inhibition, most hits filed as inhibitors | AID 1347048; calls by dose curve; note: % is set by controls: 0 for no effect and ±100 for the full control effect; nearly all actives have a fitted effect of over 60% in size
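HEK293 cells stably expressing human Npr1 and cGMP GloSensor pGS-40F, loaded 2 h with 2% GloSensor reagent, given compound 30 min at room temperature. Luminescence read before and 20 min after 0.1 nM hNppA.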
NIH3T3 tox = NIH 3T3 cell cytotoxicity | NIH 3T3 viability, CellTiter-Glo ATP luminescence, 48-72 h | Potency, µM (highest dose often 96.7 µM), without a hit: at the top dose activity change, negative = cytotoxicity, hits mostly inhibitors | 4.3% of 94,000 active; note: % is set by controls: 0 for no effect and ±100 for the full control effect; nearly all actives have a fitted effect of over 55% in size
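ATP-dependent luminescence (CellTiter-Glo) served as the viability signal for NIH 3T3 cells treated with compound for 48 or 72 hr at 37 °C.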
NPR1 antag cnf = hNpr1 antagonism, confirmation assay. AID 1347044. Potency, µM (doses to about 57.6 µM), inactives show at the top dose activity change, negative = inhibition, most hits filed as inhibitors. shares compounds with NPR1 antag. 76% of 1,400 active. HEK293 hNpr1 cGMP GloSensor luminescence, ANP-stimulated; calls by dose curve; note: nearly all actives have a fitted effect of over 70% in size
Npr2 selectivity = antagonizes human Npr2, subtype selectivity check; shares compounds with NPR1 antag; HEK293 hNpr2 GloSensor cGMP luminescence, CNP-stimulated; Potency, µM (series often up to 57.6 µM), inactives show top-dose activity change, negative = inhibition, actives largely listed as inhibitors; 67% of 1,400 active; calls by dose curve; note: nearly all actives have a fitted effect of over 70% in size
FLuc inh counter = FLuc enzyme inhibition, Npr1 counter-screen | shares compounds with NPR1 antag | AID 1347047 | Potency, µM (doses to about 57.6 µM), for the others: top-dose activity change, negative = inhibition, hits mostly inhibitors | purified FLuc enzyme, luminescence, Km substrate | 0.7% of 1,400 active; note: 0% is about no effect
GloSensor ctrl = counter-screen for Npr1 antagonists: GloSensor control cell line; shares compounds with NPR1 antag; HEK293 GloSensor cGMP, SNP-stimulated, luminescence; Potency, µM (top dose mostly 57.6 µM), for the others: at the top dose activity change, negative = inhibition, actives largely listed as inhibitors; 69% of 1,400 active; calls by dose curve; note: % is set by controls: 0 for no effect and ±100 for the full control effect; nearly all actives have a fitted effect of over 70% in size
* hit, by the source's call; i = inactive; ? = inconclusive; . = no result shown; [ ] = another dose, or the depositor's remark. Compounds with a hit are over-represented: about 11% of the library has one in this group of screens. Unless noted, calls come from the whole dose curve; as a rule, active = well fitted curve in the direction sought with a large enough effect; inconclusive = small, poorly fitted or top-dose-only effect, or another doubt; inactive = no such curve, though single readings can be large; an effect the other way counts as inactive or inconclusive. Potency is the fitted concentration of half-maximal effect.

SMILES	HEK293 tox	Luciferase inh	NPR1 antag	NIH3T3 tox	NPR1 antag cnf	Npr2 selectivity	FLuc inh counter	GloSensor ctrl
CNC(=O)c1cc(C2CC2)nc2onc(C3CCN(C(=O)C4CCCCC4)CC3)c12	i	.	.	-14%	.	.	.	.
CCn1nccc1C(=O)N1CCC(CCOc2ccc(F)cc2)C1 (centres undefined)	35µM*	i	13µM*	?	22µM*	24µM*	-3%	24µM*
CCOc1ccc(CC(=O)N2CCC(Cc3nc(-c4ccc(F)cc4)no3)CC2)cc1	?	i	6.3µM*	?	5.4µM*	6.1µM*	6%	4.8µM*
COc1nccc(N2CCC(CC(=O)N3CCCN(c4ncccn4)CC3)CC2)n1	?	i	22µM*	-31%	24µM*	?	3%	?
COc1cccc(-c2noc(CC3CCN(C(=O)c4ccccc4)CC3)n2)c1	40µM*	i	7.9µM*	?	9.7µM*	11µM*	-6%	9.7µM*
COc1ccc(Cl)cc1-c1cc2c(cn1)CN(Cc1cccnc1)CCN2	?	i	-6%[70.6 µM]	?	.	.	.	.
CCc1ccc(C(=O)N2CCC(Cc3nc(-c4ccc(OC)cc4)no3)CC2)cc1	?	i	3.5µM*	?	6.1µM*	9.7µM*	-1%	6.9µM*
N#Cc1ccc(CN2CCc3nc(C(=O)Nc4cccc(C(F)(F)F)c4)oc3CC2)cc1	?	i	14µM*	?	17µM*	19µM*	-8%	11µM*
O=C(Nc1ccc(Cl)cc1)c1nc2c(o1)CCN(Cc1ccccc1)CC2	?	i	4µM*	?	11µM*	9.9µM*	?	7.9µM*
Cc1ccc(C(=O)N2CCC(n3cc(-c4nc(C5CC5)no4)nn3)C2)s1 (centres undefined)	?	i	16µM*	-25%	24µM*	24µM*	-2%	14µM*
Cc1cccc(CNC(=O)c2c(C)noc2-c2cccs2)c1	?	i	-8%	?	.	.	.	.
Cc1nc2ccccn2c1C(=O)NC(C)c1cnn(-c2ccccn2)c1C (centres undefined)	?	i	4.5µM*	?	6.1µM*	9.7µM*	6%	4.8µM*
Cc1ccc(CNC(=O)C2CCN(c3cc(C(F)(F)F)ncn3)CC2)cc1	?	i	13µM*	-24%	24µM*	22µM*	2%	19µM*
O=C(NCc1cccs1)c1cccc2c1CCN2C(=O)c1ccc(F)cc1	?	i	-14%	-27%	.	.	.	.
COc1cccc(NC(=O)Cc2c[nH]c3ncc(-c4cccnc4OC)cc23)c1	50µM*	i	?	28µM*	40µM*	?	-10%[86.2 µM]	?
O=C(c1nc2cccnc2n(C2CC2)c1=O)N1CCCC1	i	.	.	-1%[138 µM]	.	.	.	.
CCNC(=O)N1CCc2nc(OCC)ccc2C1	1%	i	12%	-19%	.	.	.	.
Cc1cc(NC(=O)c2cc(-c3ccc[nH]3)n[nH]2)ccc1F	-12%	?	-20%	-7%	.	.	.	.
Cn1ncc2c(C(=O)NCCCl)cc(-c3ccccc3C(F)(F)F)nc21	-5%	.	.	-23%	.	.	.	.
NC(=O)[C@@H](Cc1c[nH]c2ccccc12)NC(=O)[C@H]1CN(C(=O)c2cccc(F)c2)CCN1C(=O)c1cccs1	-4%	i	-1%	-1%	.	.	.	.
